A selection: hits, their analogues and other compounds. The true share with any hit is near 9.6%.
HCT116 bCat-KO = primary screen for growth suppressors in beta-catenin knockout HCT116 cells (colon tumor, human). HCT116 beta-catenin knockout viability, CellTiter-Glo, 60 h; stronger effect = lower value. viability, % at 10 µM. 1.5% of 140,000 active. AID 818, 2007;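 active = viability at or under a set limit, the compound median less 4 SD, cut at about 6% in these data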;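 note: 0% = Hyamine 1622 control at 20 µM and 100% = untreated cell control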
L major viab = Leishmania major promastigote growth inhibition, primary screen; Leishmania major promastigotes, resazurin fluorescence viability; inhibition, % at 10 µM; 9% of 200,000 active; AID 1063, 2008; in the data active = inhibition above about 50%;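 note: promastigotes grown with compound for 44 hours at 28 °C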
PTEN del growth = growth suppression of PTEN-null HCT116, primary screen, cell-based, CellTiter-Glo; AID 827, 2007; viability, % at 10 µM; HCT116 PTEN-null viability, 60 h; stronger effect = lower value; 1.2% of 140,000 active;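 active = viability at or below a set limit, 4 SD under the median of all tested compounds, cut at about 3.7% in these data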;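 note: PTEN knockout HCT116 line with beta catenin targeted HCT116 as companion control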
Autophagy mod = autophagy modulators in MEF cells, primary screen, imaging, high-content, MEF GFP-LC3. calls only at 10 µM (by protocol). MEF GFP-LC3 puncta imaging; test concentration mostly 10 µM. 0.98% of 190,000 active;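 active = percentage of spot-positive cells more than 3 SD above its plate mean, without a fluorescence outlier flag or 80% toxicity; inconclusive = no clear call, values can overlap the other calls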;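 note: spot-positive cell cutoff set from DMSO-treated cells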
Insulin prom up = insulin promoter activators in MIN6 cells, imaging, high-content screening, mouse beta cells; 0.3% of 190,000 active; MIN6 insulin promoter-GFP reporter; stronger effect = higher value; z-score at 5 µM;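 active = z-score above 3 at 5 µM with at least 500 cells counted in the well; inconclusive = wells under 500 cells, flagged as cytotoxic or low count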
Insulin prom inh = inhibitors of insulin promoter-driven GFP, primary screen, imaging, TRM-6 cells (human fetal islet line), eGFP reporter, cell count | reporter expression induced with tamoxifen | inhibition, % at 2 µM | 0.9% of 130,000 active | AID 1273, 2008;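 active = inhibition above the mean plus 3 SD, with well images judged a real hit on visual review, cut at about 60% in these data, passing the limit was not always enough; inconclusive = inhibition over the cutoff but images rejected on review; inactive = inhibition not above the cutoff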
Active calls of the source: *; i = inactive; u = inconclusive; x = not tested or not shown; + = active, no number.

SMILES	HCT116 bCat-KO	L major viab	PTEN del growth	Autophagy mod	Insulin prom up	Insulin prom inh
Cc1ccc(NC(=S)NC2CCN(Cc3ccccc3)CC2)c(C)c1	76.7	91.2*	87.6	i	0.01	-150.0
Nc1c(N(C(=O)Nc2ccc(Cl)c(Cl)c2)C2CCCC2)c(=O)[nH]c(=O)n1Cc1ccccc1	1.4*	-1.6	1.4*	i	x	1.8
CCOc1ccc2ncc(C(=O)c3ccc(OC)cc3)c(N3CCN(CC)CC3)c2c1	x	31.3	x	i	1.6	x
O=C(Nc1ccc(C(=O)O)cc1)/C(=C/c1ccc2c(c1)OCO2)NC(=O)c1cccc(Br)c1	x	15.1	x	i	0.07	-54.5
OCCNCCOCCOc1ccccc1-c1ccccc1	95.7	61.6*	98.5	i	0.32	-21.6
CC(=O)c1ccc(OCCCN2CCCCC2)cc1	94.9	88.1*	96.9	i	x	11.1
COc1ccc(OCC(=O)N/N=C(\C)c2ccc(-n3ccnc3)cc2)cc1	91.7	20.0	99.2	i	-0.4	x
CCN(C(=O)CSc1nnc2ccccn12)c1c(N)n(Cc2ccccc2)c(=O)[nH]c1=O	94.6	-5.6	93.5	i	-0.19	-40.6
O=C(O)c1cccc(S(=O)(=O)N(Cc2ccccc2)c2ccccc2)c1	x	-9.3	x	i	2.21	x
CC[n+]1c(C=C2C=C(C)OC(C)=C2)sc2ccccc21	x	100.2*	x	+	u	i
O=C(O)c1ccc2nc(C(F)(F)F)[nH]c2c1	87.5	-5.6	106.0	i	0.53	38.5
O=S(=O)(c1ccc2c(c1)C(=NO)c1cc(S(=O)(=O)N3CCCCC3)ccc1-2)N1CCCCC1	0.9*	42.1	1.6*	u	-0.43	-45.7
COc1ccc(Nc2ncnc3scc(-c4ccc(OC)cc4)c23)cc1	19.4	87.8*	21.3	i	0.03	-4.0
COc1cc(OC)cc(OCC(O)Cn2ccnc2C)c1 (stereo unspecified)	94.3	-0.9	105.8	i	-0.08	u
O=C(NN1CCOCC1)NC12CC3CC(CC(C3)C1)C2	x	x	x	x	-0.24	x
O=C(CSc1nnc(CNC(=O)c2ccco2)o1)c1ccc(Cl)cc1	99.6	-10.3	86.2	i	0.22	7.9
CCCCn1c(CN2CCN(C)CC2)nc2ccccc21	93.4	60.6*	99.8	i	-0.65	x
COc1ccc(CCNCC(O)Cn2c3ccccc3c3ccccc32)cc1OC (stereo unspecified)	x	100.3*	x	i	-0.43	-100.0
Cc1ccc(S(=O)(=O)N(C)c2c(C)ccc(S(=O)(=O)N3CCN(C)CC3)c2C)cc1	86.3	3.9	97.8	i	x	-23.1
CC1CCN(CCCCOc2ccccc2-c2ccccc2)CC1	39.2	99.1*	36.8	i	-0.46	-28.0
CCc1ccc(S(=O)(=O)NC(=S)NC2CCCCC2)cc1	x	-1.4	x	i	-0.25	x
Cn1c(=O)c(C(=O)COC(=O)c2cc(C3CC3)nc3ccccc23)c(N)n(Cc2ccccc2)c1=O	66.4	35.8	60.6	i	0.9	25.0
COc1ccc(C(=O)N(CN2CCCC2=O)c2cc(C)on2)cc1OC	110.5	-5.9	119.7	i	-0.11	x
C=CCN1C(=O)/C(=C\C=C2\N(C)c3ccccc3C2(C)C)SC1=S	70.6	20.0	68.2	+	x	i
Cc1ccc(C)c(C(=O)Nc2cc(C)nn2-c2nc(C)cc(C)n2)c1	x	28.6	x	i	-0.01	x
SMILES	HCT116 bCat-KO	L major viab	PTEN del growth	Autophagy mod	Insulin prom up	Insulin prom inh
COc1cc(SC)ccc1C(=O)Nc1ncc(C)s1	x	66.5*	x	i	x	7.1
O=S1(=O)N=C(N2CCN(Cc3ccc4c(c3)OCO4)CC2)c2ccccc21	93.9	4.0	89.1	i	-0.25	37.5
NS(=O)(=O)c1ccc2c(c1)C1C=CCC1C(C1CC=CCC1)N2 (stereo unspecified)	93.3	-1.2	85.2	i	-0.58	x
CCc1ccccc1NC(=O)C1C(c2ccccc2)C1(Cl)Cl (stereo unspecified)	82.9	50.2*	78.5	i	x	36.0
Cc1ccc2c(CN3CCN(CCO)CC3)cc(=O)oc2c1	95.9	1.4	104.8	i	0.13	11.1
CCOc1ccc(C(=O)c2nc3c(n2O)CCCC3)cc1	89.5	1.0	86.7	i	1.38	x
O=C1C2CCCCC2C(=O)N1c1ccc(NC2CCCCC2)c([N+](=O)[O-])c1 (stereo unspecified)	84.2	51.6*	90.0	i	1.34	10.5
Cc1ccc(CCC(=O)Nc2ccccc2F)s1	x	-1.6	x	i	0.37	0.0
CSc1ccc(C(=S)N2CCN(Cc3ccccc3)CC2)cc1	96.1	93.7*	104.4	i	0.36	71.4
O=C(O)C1CCCCC1C(=O)NCCc1cccc(Cl)c1 (stereo unspecified)	93.4	-4.6	90.6	i	x	61.1
O=[N+]([O-])c1ccc2oc(C3CCCCC3)nc2c1	x	-5.3	x	i	-0.38	x
O=C(NCC1COc2ccccc2O1)c1ccc(NC(=O)C(c2ccccc2)c2ccccc2)cc1 (stereo unspecified)	39.7	91.9*	38.8	i	-0.24	0.0
Cc1ccccc1NC(=O)C(C)O/N=C/c1cccc([N+](=O)[O-])c1 (stereo unspecified)	88.7	66.1*	81.2	i	x	-2.7
Cc1cc(C(=O)N/N=C/c2cc(N=Nc3ccccc3)ccc2O)n[nH]1	6.7	99.5*	6.8	i	-0.13	x
CCC(=O)NCCC(c1ccco1)c1ccccc1OC (stereo unspecified)	89.6	-1.3	104.1	i	x	-10.5
S=c1[nH]nc(-c2ccc3ccccc3n2)n1-c1cc(Cl)cc(Cl)c1	75.1	28.7	70.9	i	-0.87	5.9
CCN(CC)c1nc2ccccc2c(N)c1-c1ccccc1	7.1	100.3*	13.7	i	-1.93	-48.7
Cc1cc2c(c(=O)o1)C(c1cccs1)C(C#N)=C(N)O2 (stereo unspecified)	96.6	61.5*	100.8	i	0.05	-29.6
COc1cccc2cc(C(C)N(CCCN3CCOCC3)C(=O)Nc3ccccc3)oc12 (stereo unspecified)	82.4	81.7*	89.5	i	-1.37	6.2
COc1ccc(C(C)NC(=O)c2ccc(Br)cc2)cc1OC (stereo unspecified)	93.1	-5.0	94.9	i	0.99	13.8
COc1ccccc1/C=N/NC(=O)C(=O)Nc1ccccc1OC(F)(F)C(F)F	94.6	-5.3	104.9	i	-0.18	-45.5
CN(c1ccccc1)S(=O)(=O)c1ccc(NC(=O)c2ccc(-c3ccccc3)cc2)cc1	34.5	97.0*	56.8	i	-2.28	19.4
COc1ccc(OC)c(C2CC(c3c(-c4ccccc4)c4cc(Cl)ccc4[nH]c3=O)=NN2S(C)(=O)=O)c1 (stereo unspecified)	0.6*	-1.4	0.5*	i	-0.77	-11.6
CCOc1ccccc1C(=O)NCc1ccc2c(c1)OCO2	90.8	-0.4	94.4	i	0.18	-40.9
C/C(=N\NC(=O)C1CC1(c1ccccc1)c1ccccc1)c1cccc([N+](=O)[O-])c1 (stereo unspecified)	82.5	59.7*	70.1	i	-0.03	18.4

Screens (PubChem BioAssay)
